The results in this text go back to PubChem BioAssay AID686979 (National Center for Advancing Translational Sciences (NCATS), 2013).

The whole screen tested about 420,000 compounds, of which about 50,000 (12%) were called active. A call without a number means that no potency is given here. Roughly 26% stayed inconclusive and do not appear here. For the sample, actives were picked, then their nearest neighbours and some compounds at random. A number with no mark means an inactive call. The call rests on the fitted dose curve; in most records, active means well fitted inhibition curve with a large enough effect; inconclusive means small, poorly fitted or top-dose-only effect; inactive means flat fitted curve, though single readings scatter.
Potency means the concentration at half of the fitted maximal effect.

The nature of the experiment: qHTS for Inhibitors of human tyrosyl-DNA phosphodiesterase 1 (TDP1): qHTS in cells in presence of CPT. Further: nearly all actives have a fitted effect of over 55% in size. The following applies: chicken DT40 Tdp1-/-;hTDP1 cells + 20 nM CPT, ATP luminescence, 48 h; series mostly up to 46.2 µM. Summed up: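 Chicken DT40 Tdp1-/- cells stably complemented with human TDP1 were seeded at 400 cells/well in medium containing 20 nM camptothecin, exposed to pin-transferred compounds, and grown at 37 °C for at least 48 hr. Viability was read as ATP luminescence.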
A general note: In qHTS, concentration-response curves come from the screen itself.
With `Cc1c(CN2CCC(C)CC2)c(=O)n(-c2ccccc2)n1C`, the Potency result is “inactive”.
As to `COc1ncnc2c1ncn2CCCNCCN1CCOCC1`, the Potency entry was “inactive”.
As for `COc1ccc(Nc2nc(Cl)nc(NCc3ccco3)n2)cc1`, the Potency result is “inactive”.
Consider `COC(=O)C1CCN(C(=O)COC(=O)c2cc(S(=O)(=O)N3CCOCC3)ccc2C)CC1`, for which the Potency result was “inactive”.
The same measure, in the same setting: in the case of `COc1cccc(-c2cc3nc(NCc4ccccc4OC)n(C)c(=O)c3s2)c1` it was 13 µM (active); in that of `CCOC(=O)c1ccc(-n2c(C)nc3c(cnn3-c3ccccc3C)c2=O)cc1`, “inactive”.
On the same count and under the same terms, in the case of `O=C(Cc1ccccc1)Nc1ccc(C(=O)Nc2ccccc2C(=O)O)cc1` it was “inactive”; in that of `O=C(COc1ccc(Cl)cc1)NC(=S)Nc1ccccc1N1CCOCC1`, “inactive”.
The same measure, in the same setting: in the case of `O=C(CCNC(=O)c1ccc([N+](=O)[O-])cc1)NC1CCCCC1` it was “inactive”; in that of `CC(=O)c1c(C)[nH]c(C(=O)OCC(=O)NCCC(C)C)c1C`, “inactive”; in that of `O=C(O)c1ccc(OCC2CCCO2)cc1` (stereo unspecified), “inactive”.
Turning to `Cc1cc(-c2csc(N)n2)c(C)n1Cc1ccccc1`, the Potency result was “inactive”.
As for `CN(C)S(=O)(=O)c1ccc(Oc2ccc(S(=O)(=O)N(C)C)cc2)cc1`, the Potency was 16.4 µM (active).
The same measure, in the same setting: the result for `CCc1ccccc1OCC(=O)Nc1nnc(C2CC2)s1` reads “inactive”; that for `Cc1cccc(N2CCN(C(=O)c3ccccc3NC(=O)C3CCCCC3C(=O)O)CC2)c1` (stereo unspecified), “inactive”; that for `C=CCNC(=O)COC(=O)c1ccccc1C(=O)N(C)C1CCCCC1`, “inactive”.
For the compound `O=C(CNC(=O)c1ccc2ccccc2c1)Nc1ncccc1O`, the Potency result was “inactive”.
`CCOC(=O)c1c(S(=O)(=O)NCC(=O)Nc2ccc(C)cc2)c(C)n(C)c1C`: the Potency result is “inactive”.
The same measure, in the same setting: in the case of `COc1ccc(N2CC(C(=O)NCCN3C(=O)S/C(=C\c4cccnc4)C3=O)CC2=O)c(OC)c1` (stereo unspecified) it was “inactive”.
On to `Cc1ccc(C(=O)N/C(=C\c2ccco2)C(=O)NC2CCS(=O)(=O)C2)cc1` (stereo unspecified), for which the Potency result was “inactive”.
The same measure, in the same setting: the result for `Nc1ccccc1Sc1ccc(C(F)(F)F)cc1[N+](=O)[O-]` reads “inactive”.
Same read-out and setting: the result for `O=c1oc2ccccc2c(=O)c2ccccc12` reads “inactive”; that for `C=CCn1c(SCc2c(C)noc2C)nc2sc3c(c2c1=O)CCC(C)C3` (stereo unspecified), 14.6 µM (active).
Still for that read-out and setting: the result for `Cc1ccc(NC(=O)COc2ccc(/C=N\NC(=O)c3cccnc3)cc2)cc1C` reads “inactive”.
As to `N#CCc1c(C#N)c(N)nc(N2CCCC2)c1C#N`, the Potency entry is “inactive”.
As to `O=C1C(Cc2ccc(O)cc2)NC(=S)N1Cc1ccccc1` (stereo unspecified), the Potency entry is “inactive”.
The same measure, in the same setting: the result for `CCOC(=O)C(Cc1ccccc1)NC(=O)CCC(=O)c1ccc(OC)cc1` (stereo unspecified) reads “inactive”; that for `COc1cc(OC)c(/C=C/c2ccnc3ccccc23)c(OC)c1`, 10 µM (active).
Same read-out and setting: the result for `CCOC(=O)c1csc(NC(=O)c2ccc(S(=O)(=O)N3CCCC3)cc2)n1` reads “inactive”.
Same read-out and setting: the result for `O=C(CN1C(=O)NC2(CCCC2)C1=O)Nc1cc(C(F)(F)F)ccc1N1CCOCC1` reads “inactive”.
Consider `O=C1N(c2ccc(Cl)cc2)C(c2ccc(Cl)cc2)N2CCCN12` (stereo unspecified), for which the Potency entry was “inactive”.
Same read-out and setting: the result for `Cc1cc2nnc(SCC(=O)N3CCN(c4ccccc4)CC3)n2c(N)n1` reads “inactive”; that for `COCCSc1nnc(NC(=O)CCS(=O)(=O)Cc2ccccc2)s1`, “inactive”; that for `COC(=O)[C@@]1(Cc2ccc(OC)cc2)[C@H]2c3cc(C(=O)N4CCCC4)n(Cc4ccc(OC(F)(F)F)cc4)c3C[C@H]2CN1C(=O)c1ccccc1`, 16.4 µM (active).
For `CC1CCc2c(sc3nc4n(c(=O)c23)CCS4)C1` (stereo unspecified), the Potency entry is “inactive”.
Still for that read-out and setting: the result for `CCOC(=O)CCCCCC(=O)Nc1ccc2c(c1)CC(=O)N([C@@H](C)CO)C[C@H](C)[C@@H](CN(C)Cc1ccccc1)O2` reads 18.4 µM (active); that for `COc1ccc(-c2cc(NC=O)c3ncc(-c4ccccc4)n3c2)cc1OC`, 6.51 µM (active).
Still for that read-out and setting: the result for `O=C(Nc1ccccc1)c1ccco1` reads “inactive”; that for `COCCCNC(=O)CSc1nc2ccc(N3CCOCC3)cc2c(=O)n1CCc1ccccc1`, 16.4 µM (active); that for `COCCNC(=S)N(CCc1c(C)[nH]c2ccc(C)cc12)Cc1cccnc1`, “inactive”.
Turning to `Cc1nc2ccccn2c(=O)c1NC(=O)c1c(F)cccc1F`, the Potency result was “inactive”.
The same measure, in the same setting: the result for `COC(=O)c1ccc2nc(-c3ccc(OC)c(OC)c3)c(Cc3ccccc3)n2c1` reads 23.1 µM (active).
On the same count and under the same terms, in the case of `CC(C)CNC(=S)NNC(=O)c1nn(C)cc1Cl` it was “inactive”; in that of `CCOc1cc(/C=N/NC(=O)c2ccncc2)cc(Br)c1O`, “inactive”.
With `CC1CCN(C(=O)c2cccc(S(=O)(=O)N3CCCc4ccccc43)c2)CC1`, the Potency is 16.4 µM (active).
Regarding `CCOC(=O)Cn1c(O)c(N=NC(=O)CNC(=O)Cc2ccccc2)c2ccccc21`, the Potency result is “inactive”.
Still for that read-out and setting: in the case of `O=S(=O)(NC1CCCC1)c1ccc(-n2cnnn2)cc1` it was “inactive”.
Same read-out and setting: in the case of `N#CC1=C(N)OC2=C(C(=O)CCC2)C1C1CC=CCC1` (stereo unspecified) it was “inactive”; in that of `O=C(OCC(=O)N1CCCCCC1)c1cnc(Cl)c(Cl)c1`, “inactive”; in that of `Clc1ccc(C[n+]2cc(-c3ccc(Cl)cc3)n3c2CCC3)cc1`, 4.61 µM (active).
Take `COc1cc2c(cc1OC)C(=O)NCC(C)(C)O2`: the Potency result is “inactive”.
As to `Cc1cc(C)cc(NC(=O)CCS(=O)(=O)c2cc3c4c(c2)CCN4C(=O)CC3)c1`, the Potency entry was “inactive”.
On to `NC(=O)COc1ccccc1C(=O)NC12CC3CC(CC(C3)C1)C2`, for which the Potency entry was “inactive”.
The same measure, in the same setting: in the case of `CCN1CCCC1CNC(=O)c1cc2cc(OC)c(OC)cc2[nH]1` (stereo unspecified) it was “inactive”; in that of `CCOC(=O)N1CCc2c(sc3c2C(=O)NC(c2ccccc2F)N3)C1` (stereo unspecified), 20.6 µM (active).
On the same count and under the same terms, the result for `COc1ccc(-c2ccc(=O)n(CC(=O)Nc3ccc(Br)cc3F)n2)cc1` reads “inactive”; that for `COc1ccc(OCC(=O)NNC(=O)C2CCC2)cc1`, “inactive”.
Still for that read-out and setting: the result for `C=C(C)COc1ccc(-c2nc(N)ncc2-c2ccccc2OC)c(O)c1` reads “inactive”; that for `O=C1C(c2[nH]c3ccccc3c2O)=Nc2ccccc21`, “inactive”.
`Cc1cc(C)nc(S/C=C/C(=O)c2ccccc2)n1`: the Potency is 2.06 µM (active).
Still for that read-out and setting: the result for `COc1cc(C(=O)N2CCC(c3ccncc3)CC2)cc(OC)c1OC` reads “inactive”; that for `COc1cc(NC(=O)c2nc3ccccc3nc2C)cc(OC)c1OC`, “inactive”; that for `COC(=O)/C=C(\Oc1ccccc1)C1(O)CCCCC1`, “inactive”.
Still for that read-out and setting: in the case of `CSc1ccc(NC(=O)/C=C/C(=O)O)cc1` it was “inactive”; in that of `O=C(N=C1SC2CS(=O)(=O)CC2N1c1ccccc1)c1ccccc1` (stereo unspecified), “inactive”; in that of `O=c1c(-c2cccc(Cl)c2)c[nH]n1-c1ccccc1`, “inactive”.
Regarding `CSc1ncnc2c1ncn2CCCNCC1CCCCC1`, the Potency entry was “inactive”.
Same read-out and setting: in the case of `COc1cccc(C(=O)NC2=NC(c3ccc(N(C)C)cc3)CC(=O)N2)c1` (stereo unspecified) it was “inactive”.
Same read-out and setting: in the case of `O=C(NCc1ccccc1)C1CCCN(c2nc3ccsc3c(=O)s2)C1` (stereo unspecified) it was “inactive”; in that of `COC(=O)[C@]1(S(=O)(=O)c2ccccc2)C[C@@H]2ON=C(c3ccc(OC)cc3)[C@@H]2C1`, “inactive”.
On the same count and under the same terms, the result for `O=c1c2ccccc2nc2n1C1(CCCCC1)Cc1ccccc1-2` reads 16.4 µM (active); that for `Cc1ccc(-n2nnnc2CNC(=O)c2ccccc2C)cc1C`, “inactive”.
As for `N#Cc1ccc(OCC(=O)NC(=O)NC2CCS(=O)(=O)C2)cc1` (stereo unspecified), the Potency result is “inactive”.
On to `CC(C)(C)OC(=O)CNC(=O)c1[nH]cnc1C(=O)N[C@@H](CCCCN)C(=O)OC(C)(C)C`, for which the Potency result is “inactive”.
Regarding `Cc1ccc(CNC(=O)c2cccnc2Cl)cc1`, the Potency result was “inactive”.
Still for that read-out and setting: in the case of `Cc1cccc(NC(c2cccc(F)c2)c2ccc3ccc(C)nc3c2O)n1` (stereo unspecified) it was 8.2 µM (active); in that of `COc1ccc(S(=O)(=O)N2CCSCC2)cc1`, “inactive”.
On the same count and under the same terms, the result for `C#CCCOC(=O)N1C2=NC(C(=O)OC)=C(C(=O)OC)[C@@H]3N(C)c4ccc(OC)cc4[C@]23C[C@H]1C(=O)OC` reads “inactive”.
The same measure, in the same setting: the result for `O=C(/C=C/c1ccccc1[N+](=O)[O-])NCC1CCCO1` (stereo unspecified) reads “inactive”; that for `Cc1cccc(N2CCN(S(=O)(=O)c3ccc(-c4cc(C)no4)s3)CC2C)c1` (stereo unspecified), “inactive”.
For the compound `CC(C)C(=O)NC(C)c1nnc2n1CCN(Cc1cccc3ncccc13)CC2` (stereo unspecified), the activity change, negative = growth inhibition was 24.6% [at 9.04 µM].
With `COc1ccc(Cn2c(=O)oc3ccccc32)cc1`, the Potency entry is “inactive”.
With `c1ccc(CCn2nnnc2CN2CCN(C3CCCC3)CC2)cc1`, the Potency entry is “inactive”.
On the same count and under the same terms, in the case of `C/C(CC(=O)NC(C)(C)C)=N\NC(=O)c1ccco1` it was “inactive”; in that of `CCc1cccc(C)c1NS(=O)(=O)c1ccc(-c2cc(C)no2)s1`, 0.411 µM (active).
Take `COc1ccc(C(=O)NNC(=S)NC(=O)c2ccccc2[N+](=O)[O-])cc1`: the Potency is 18.4 µM (active).
For `CCCn1c(=S)[nH]c2ccc(C(F)(F)F)cc21`, the Potency result is “inactive”.
As for `CCC(=O)N1c2ccc(S(=O)(=O)CCC(=O)N3CCN(c4ccccc4)CC3)cc2CC1C` (stereo unspecified), the Potency entry is “inactive”.
Turning to `CCn1cc(C(=O)NC2CCCCCC2)c(=O)c2cc(S(=O)(=O)N3CCCCC3)ccc21`, the Potency is 29.1 µM (active).
The same measure, in the same setting: the result for `Cc1ccsc1C(=O)N[C@@H](C)c1nnc2ccccn12` reads “inactive”; that for `CC(C)NC(=O)N1CC[C@@]2(CCCN(C(=O)c3cccc(F)c3)C2)C1`, “inactive”; that for `O=C(NNC(=O)c1ccc2ccccc2c1)c1ccc(Cl)cc1`, “inactive”.
On the same count and under the same terms, in the case of `NC(=S)N/N=C/c1coc2cc(Cl)ccc2c1=O` it was “inactive”; in that of `N#Cc1cccc(Nc2c3c(nc4ccccc24)CCCC3)c1`, 18.4 µM (active); in that of `COC(=O)C[n+]1cccc2ccccc21`, “inactive”.
On the same count and under the same terms, in the case of `Clc1ccc(C2CC(c3cccs3)n3ncnc3N2)cc1Cl` (stereo unspecified) it was “inactive”; in that of `O=C(Nc1ccc(Cl)c(Cl)c1)N1CC=C(c2ccccc2)CC1`, 23.1 µM (active); in that of `Cc1nc(C(F)(F)F)ccc1C(=O)N1CCC1(C)C(=O)NS(=O)(=O)c1ccccc1` (stereo unspecified), “inactive”.
With `CC(C)(C)NC(=O)NC(=O)COC(=O)Cc1ccc(Cl)cc1Cl`, the Potency result is “inactive”.
As for `COc1cccc(CNC(=O)CN(C)S(=O)(=O)c2ccc3c(c2)c(=O)n(C)c(=O)n3C)c1`, the Potency entry was “inactive”.
For the compound `CCOC(=O)N1CCN(c2cc(C)c([N+](=O)[O-])cc2F)CC1`, the Potency is 20.6 µM (active).
